# In PubChem BioAssay (NCI):
# Compounds without any hit were thinned out: in the full panel of roughly 83,000, 20% have a hit.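 Cells were grown in 96-well plates and exposed to the test compound at a single concentration for 48 hours; results are reported as percent growth, with values below 10 considered active.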 Calls of active or inactive are those of the source.
# System: UO-31 renal
# Assay: NCI-60 one-dose screen, 48 h (100 = growth as untreated, 0 = no growth, -100 = all killed)
# Conditions: 10 µM unless noted
# Experimental: Growth inhibition of the UO-31 human tumor cell line is measured as a screen for anti-cancer activity. Cells are grown in 96 well plates and exposed to the test compound for 48 hours. Compounds are tested at a single concentration, which is 10^-5 M for most compounds. The reported endpoint is percent growth (GI% or GIPRCNT), where numbers from 0 - 100% represent growth inhibition, and numbers from -100% - 0 represent cell death. For example, a value of 40 represents 60% growth inhibition. A value of 0 means no net growth occurred over the course of the experiment. A value of -40 indicates 40% of cells at the beginning of the experiment died by the end of the experiment. A value of -100 means all cells are dead at the end of the experiment.
# NCI-60 Human Tumor Cell Lines Screen was performed using the standard one-dose NCI protocol, which is described in more detail at https://dtp.cancer.gov/discovery_development/nci-60/default.htm.
# Compounds with GIPRCNT values below 10 were considered active. Activity score was based on GIPRCNT using the following formula: […]
# Score is 0 for GIPRCNT values of 100 or above, 50 for GIPRCNT values of 0, and 100 for GIPRCNT values of -100.
row,Compound,growth
1,Clc1ccc2nc(-c3ccc(-c4ccc(/C=N/NC5=NCCN5)cc4)s3)cn2c1,72.8% (inactive)
2,CCN(CC)CCCC(C)Nc1c2ccc(C)cc2nc2ccc(OC)cc12 (stereo not given),-16.5% (active)
3,O=C(NNc1ccc(-c2ccccc2)nn1)c1ccc(F)cc1,80.8% (inactive)
4,CCCn1ccnc1C(O)c1ccc(OCc2ccccc2)c(OC)c1 (stereo not given),63.7% (inactive)
5,CCCCCCNC(=O)Nc1ncnc2c1ncn2-c1ccccc1,58.4% (inactive)
6,C=C(C)[C@@H]1CC[C@]2(C(=O)N3CCN(C)CC3)CC[C@]3(C)[C@H](CC[C@@H]4[C@@]5(C)C/C(=C/c6ccncc6)[C@H](O)C(C)(C)[C@@H]5CC[C@]43C)[C@@H]12,-61.4% [100 µM] (active)
7,COc1cc(OC)cc(C(=O)Nc2cc(-c3cccnc3)nc(NCCCN3CCOCC3)n2)c1,53.6% (inactive)
8,COc1ncc(-c2ccc3nccc(C#CCCCCC(=O)NO)c3c2)cc1NS(=O)(=O)c1ccc(F)cc1F,8.08% (active)
9,CCOC(=O)c1cc(C(=O)c2ccc(OC)c(OC)c2)n2ccc(-c3ccccn3)cc12,76.3% (inactive)
10,Cc1nc(Cl)c2c(n1)N(C)c1ccc(Cl)cc1C(C)C2 (stereo not given),70.9% (inactive)
11,C=C(C)[C@@H]1CC[C@]2(C(=O)NCCNCCNCCN)CC[C@]3(C)[C@H](CC[C@@H]4[C@@]5(C)CCC(=O)C(C)(C)[C@@H]5CC[C@]43C)[C@@H]12,-96.4% [100 µM] (active)
12,Cc1nc(Cl)cc(N(c2cc(Cl)nc(C)n2)c2ncc(C(=O)Nc3c(C)cccc3Cl)s2)n1,24.8% (inactive)
13,CSc1nc(=S)c2nc(SC)n(-c3ccccc3)c2[nH]1,83.9% (inactive)
14,CCCOc1ccc(-c2nc(-c3ccc(N)cc3)cs2)cc1,77.1% (inactive)
15,CC1=CCc2ccccc21,70.8% (inactive)
16,COc1cc2c(c(OC)c1)C1c3cc(OC)ccc3NC(=O)N1CC2 (stereo not given),78.5% (inactive)
17,CCOC(=O)C(c1ccccc1)N1C(=O)c2ccccc2C1=O (stereo not given),91.4% (inactive)
18,C=C(CC(=O)OC)C(C)=O,88.2% (inactive)
19,O=C(Nc1ccc(F)cc1)c1ccccc1,94.3% (inactive)
20,COc1cc(-c2cc(-c3ccc(Nc4ncnc5cc(Cl)ccc45)cc3)nc(N3CCCCC3)n2)cc(OC)c1OC,80% (inactive)

row,Compound,growth
1,C=C(C)[C@@H]1CC[C@]2(C(=O)NCCCCCCN(CCCN)CCCN)CC[C@]3(C)[C@H](CC[C@@H]4[C@@]5(C)CC[C@H](OCCCN)C(C)(C)[C@@H]5CC[C@]43C)[C@@H]12,53.4% [100 µM] (inactive)
2,CC(C)=CC/C=C(/C)[C@H]1CC[C@]2(C)[C@@H]1CC[C@@H]1[C@@]3(C)CC/C(=N/O)C(C)(C)[C@@H]3CC[C@]12C,58.3% [100 µM] (inactive)
3,COc1ncc(-c2ccc3nc(N)n(-c4ccccc4C(F)(F)F)c(=O)c3c2)cc1S(=O)(=O)Nc1ccc(F)cc1F,-13.4% (active)
4,C#C[C@]1(O)CC[C@H]2[C@@H]3CC=C4c5nc(Nc6ccccc6[N+](=O)[O-])sc5CC[C@]4(C)[C@H]3CC[C@@]21C,63.1% (inactive)
5,O=C(Nc1ccc(Cl)c(C(F)(F)F)c1)Nc1ccc(-c2cccnc2)cc1N1CCC(CO)CC1,21.9% (inactive)
6,N#Cc1c(Cl)nc(SCC2CO2)nc1-c1ccccc1 (stereo not given),66.1% (inactive)
7,C=C1C(=O)O[C@H]2[C@H]1CC/C(COC(=O)NCc1ccc(Cn3c(=O)sn(-c4ccc(Cl)cc4)c3=O)cc1)=C\CC[C@@]1(C)O[C@@H]21,57.7% (inactive)
8,CC1(C)CC(=O)c2c(ccc(C(=O)C[C@@H](N)CO)c2N)O1,25.1% (inactive)
9,N#C/C(C(=O)c1ccccc1)=C1/C(=O)Nc2ccc(F)cc21,74% (inactive)
10,CCOc1ccc(S(=O)(=O)Nc2ccc3c(c2)N(S(=O)(=O)CC)CCC3)cc1,80.9% (inactive)
11,CC1(C)[C@@H](NOCCCN)CC[C@]2(C)[C@H]3C(=O)C=C4[C@@H]5C[C@](C)(C(=O)O)CC[C@]5(C)CC[C@@]4(C)[C@]3(C)CC[C@@H]12,-100% [100 µM] (active)
12,O=C1CC(c2ccc3c(c2)OCO3)Nc2ccccc21 (stereo not given),43.9% (inactive)
13,COC(=O)[C@]1(C)CC[C@]2(C)CC[C@]3(C)C(=CC(=O)[C@@H]4[C@@]5(C)CCC(=O)NC(C)(C)[C@@H]5CC[C@]43C)[C@@H]2C1,-93.3% [100 µM] (active)
14,COc1cc(-c2nc(SCCC(C)C)nc(Nc3ccccc3)c2C#N)cc(OC)c1OC,68.4% (inactive)
15,COc1cc2c(cc1OCCCN1CCN(CCCOc3cc4c(cc3OC)C(=O)N3C[C@H](F)C[C@H]3C=N4)CC1)N=C[C@@H]1C[C@@H](F)CN1C2=O,11.8% (inactive)
16,Cc1ccc(-n2nc3n(/c2=N\C(=O)NS(=O)(=O)c2ccc(C)cc2)CCN3C2=NCCN2)cc1,84.1% (inactive)
17,CCOC(=O)C(C(C)=O)c1nc2sc3cc(Cl)c(Cl)cc3n2c(=O)c1C#N (stereo not given),58.4% (inactive)
18,CC(=O)Nc1ccc(C=Nc2ccc3ccccc3c2)cc1,98.5% (inactive)
19,O=S(=O)(NCCCNc1nccc(-c2c(-c3cccc(F)c3)nc3occn23)n1)c1cccc2ccccc12,17.6% (inactive)
20,Cc1cc(C)c(O)c(CNCCCNCc2cc(C)cc(C)c2O)c1,28.2% (inactive)
